In all, about 130,000 compounds went through this assay and about 1,200 (0.92%) were called active. About 3% were inconclusive and are not listed. The calls are words filed in the database; no cut-off is given here. Only a selection was taken, and actives are over-represented in it overall.
What follows are molecules tested against Cellular tumor antigen p53 (Homo sapiens) (UniProt P04637) (assay: qHTS Screen for Compounds that Selectively Target Cancer Cells with p53 Mutations: Cytotoxicity of p53ts Cells at the Permissive Temperature. [Related pubchem assays: 902 ]).
Sequence of Cellular tumor antigen p53 (Homo sapiens) (P04637 whole entry, looked up): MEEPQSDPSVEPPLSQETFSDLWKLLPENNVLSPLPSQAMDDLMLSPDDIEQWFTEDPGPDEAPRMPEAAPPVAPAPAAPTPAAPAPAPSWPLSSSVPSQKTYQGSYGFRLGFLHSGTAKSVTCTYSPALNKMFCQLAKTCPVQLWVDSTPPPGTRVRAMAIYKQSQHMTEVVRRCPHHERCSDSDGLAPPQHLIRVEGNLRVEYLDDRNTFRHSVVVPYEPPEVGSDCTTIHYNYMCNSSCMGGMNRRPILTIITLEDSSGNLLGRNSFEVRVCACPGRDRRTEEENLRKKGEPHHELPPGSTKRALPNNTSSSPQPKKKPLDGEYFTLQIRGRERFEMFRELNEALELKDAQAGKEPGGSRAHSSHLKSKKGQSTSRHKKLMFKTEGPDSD
Format: functional
With `O=C(/C=C/c1ccc(Cl)cc1)c1cccs1` the Potency was 15.8 µM (active). `COc1ccccc1/C=C/C(=O)c1cccs1` was tested, and the Potency was 10 µM (active).

Reference: ChEMBL document CHEMBL1201862, “PubChem BioAssay data set” (2004)
